PRMT1 FP inh: inhibitors of human PRMT1; recombinant PRMT1, activity-based probe fluorescence polarization; inhibition, % at 2.79 µM; hit rate 1.3% among 370,000; AID 652257;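 active means inhibition above about 21% made by adding two undisclosed values, limit read from the data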
Target sequence (Q99873 whole entry, looked up): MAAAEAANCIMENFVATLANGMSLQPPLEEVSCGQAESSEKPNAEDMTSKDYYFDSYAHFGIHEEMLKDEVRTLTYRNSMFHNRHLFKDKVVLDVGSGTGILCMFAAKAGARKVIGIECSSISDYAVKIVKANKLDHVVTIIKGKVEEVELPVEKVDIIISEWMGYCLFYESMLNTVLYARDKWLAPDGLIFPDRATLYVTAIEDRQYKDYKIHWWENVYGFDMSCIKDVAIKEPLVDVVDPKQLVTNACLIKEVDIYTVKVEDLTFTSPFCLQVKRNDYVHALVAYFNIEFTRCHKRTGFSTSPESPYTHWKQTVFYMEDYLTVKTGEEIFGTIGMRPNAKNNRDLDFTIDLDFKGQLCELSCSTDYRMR
PAD4 inh: blocks human protein arginine deiminase 4 | hit rate 0.41% among 330,000 | Q9UM07 | recombinant PAD4, RCA probe fluorescence polarization | inhibition, % at 6.36 µM;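 active means percent inhibition above a cutoff equal to the mean of all tested compounds plus 3 SD, cut at about 15% in these data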;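 further: 0% = PAD4 with RCA probe and DMSO and 100% = probe without PAD4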
PME-1 primary: PME-1 (human) inhibition; Q9Y570; recombinant PME-1, FP-Rh probe fluorescence polarization; hit rate 0.53% among 320,000; inhibition, % at 5.9 µM;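 active means inhibition above the campaign mean of all compounds plus 3 SD, cut at about 26% in these data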;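 further: competitive labeling of PME-1 active site by serine hydrolase directed probe; 0% = PME-1 with DMSO and 100% = wells lacking PME-1 enzyme; inhibitors block probe labeling so polarization falls and inhibition rises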
Target sequence (Q9Y570 whole entry, looked up): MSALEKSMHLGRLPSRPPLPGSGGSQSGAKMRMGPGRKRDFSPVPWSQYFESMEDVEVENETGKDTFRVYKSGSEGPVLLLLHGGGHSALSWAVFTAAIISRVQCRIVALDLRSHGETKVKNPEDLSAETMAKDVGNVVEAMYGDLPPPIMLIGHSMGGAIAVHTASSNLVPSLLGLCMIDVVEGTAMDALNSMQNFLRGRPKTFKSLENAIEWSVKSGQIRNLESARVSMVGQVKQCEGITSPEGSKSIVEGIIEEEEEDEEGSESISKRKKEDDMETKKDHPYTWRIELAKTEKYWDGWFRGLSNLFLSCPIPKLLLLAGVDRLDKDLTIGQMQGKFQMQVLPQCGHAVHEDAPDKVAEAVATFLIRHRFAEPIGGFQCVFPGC
SIAE primary: blocks human sialic acid acetylesterase; hit rate 0.69% among 370,000; inhibition, % at 9.66 µM; SIAE FP-Rh probe binding, fluorescence polarization; Q9HAT2;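 active means inhibition above a cutoff: mean of compounds within the control limits plus 3 SD of those, cut at about 17% in these data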;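 further: 0% = plate median of compound wells and 100% = probe without SIAE protein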
Fam108B counter: counter-screen for RBBP9 inhibitors: inhibitors of mouse Fam108B; AID 1947; inhibition, % at 9.51 µM; recombinant Fam108B, FP-Rh probe fluorescence polarization; hit rate 0.33% among 300,000;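 active means inhibition above the screen mean inhibition plus 3 SD, computed separately per campaign, cut at about 18% in these data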;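 further: inhibitors lower polarization as less probe binds the enzyme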
TCR CD3 inh: human TCR-CD3 binding inhibition | AID 651800 | inhibition, % at 9.4 µM | hit rate 0.37% among 360,000 | TAMRA-labeled TCR probe fluorescence, biochemical; in the data active means inhibition above about 19%;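 further: recombinant mutant TCR 2C K166C tagged with TAMRA read by polarization; 0% = receptor in buffer alone and 100% = receptor with positive control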
The depositor's hits bear a star; · = not tested or not shown. This is a sample that favours compounds with a hit; in the whole collection about 2.6% have one here.

SMILES | PRMT1 FP inh | PAD4 inh | PME-1 primary | SIAE primary | Fam108B counter | TCR CD3 inh
Fc1ccc2[nH]c3c(N4CCN(c5ccccc5)CC4)ncnc3c2c1 | 1.9 | -1.5 | 45.5* | 16.9 | 16.3 | 0.0
Oc1ccc(N=Cc2cc(Br)c(N3CCOCC3)o2)cc1 | 10.2 | 3.6 | 7.7 | 3.6 | 0.9 | 31.6*
CCCn1c(CCC(=O)Nc2ccccc2Cc2ccccc2)nc2cc(S(=O)(=O)N3CCOCC3)ccc21 | -2.2 | -13.1 | 37.3* | -13.7 | -13.7 | -6.0
CC(=Nc1ccc(C)cc1)c1sc2ccccc2c1O | 24.5* | 2.0 | 1.0 | 3.7 | 4.5 | -3.9
O=C1C(=Cc2ccco2)C(=O)c2ccccc21 | 34.8* | -2.1 | 2.9 | 2.6 | 7.0 | 2.7
O=C(Nc1cccc(F)c1)/C(=C\c1ccco1)NC(=O)c1cccs1 | 23.3* | -4.0 | -0.1 | 7.1 | 0.0 | 0.5
Nc1cc(=O)[nH]c(SCC(=O)Nc2cc(S(=O)(=O)N3CCOCC3)ccc2Cl)n1 | 5.2 | 0.8 | 5.5 | -5.3 | 5.7 | -1.4
CN(C)CC(=O)N[C@@H]1C[C@@H]2O[C@@H](CO)CC[C@@H]2O[C@@H]1CCc1ccc(C#Cc2ccccc2)cc1 | 0.7 | · | · | 0.6 | · | ·
O=C(CCN1CCOCC1)c1ccc2c(c1)OCCO2 | 23.8* | -3.6 | 1.3 | -0.2 | 0.5 | -1.2
CC(=O)Oc1cccc2c1C(=O)C1CC=CC(OC(C)=O)C1C2=O (stereo not given) | 56.5* | · | · | -6.0 | · | 5.4
COC(=O)c1cc2c(c3c4ccccc4n(S(=O)(=O)c4cccc(C)c4)c13)C(=O)N(Cc1ccc(N(C)C)cc1)C2 | 22.2* | · | · | 0.0 | · | -2.1
O=C(NNC(=O)c1cccs1)c1ccco1 | 3.9 | -2.3 | 2.1 | -0.2 | 3.8 | -4.0
CC(C)(C)[C@H](NC(=O)c1cc(Cl)cc(Cl)c1)C(=O)N1CCC[C@H]1C(=O)N[C@H](C#N)CC(=O)O | 3.0 | · | · | 3.7 | · | ·
Cc1ccc(Nc2nnc(SCC(O)=C(C#N)c3nc4ccccc4[nH]3)s2)c(C)c1 | 3.4 | · | · | -1.6 | · | 2.6
O=C(CCc1ccccc1)N[C@H]1[C@H](O)CCC[C@]12C(=O)N(Cc1ccccc1)c1ccccc12 | 4.1 | · | · | -5.2 | · | ·
Fc1ccc(-c2csc(=S)[nH]2)cc1 | 22.4* | 2.3 | -6.0 | 1.9 | 0.4 | 5.9
C=C1C(=O)[C@]23C[C@H]1CC[C@H]2[C@]1(C)CCC[C@@](C)(C(=O)OC)[C@H]1C[C@@H]3O | 24.4* | · | · | 1.0 | · | ·
Cc1c(Cl)cccc1NC(=O)CSCC(N)=O | 2.0 | -2.4 | 6.7 | -2.0 | -2.7 | 0.9
Cc1cc(C)c2nc(N3CCCN(C(=O)c4ccco4)CC3)c(C#N)cc2c1 | 22.3* | 3.0 | -1.7 | -2.1 | -1.9 | -0.5
CC1=NN(c2ccc(C)c(C)c2)C(=O)C1C(c1cccc(O)c1)C1C(=O)N(c2ccc(C)c(C)c2)N=C1C (stereo not given) | 6.3 | 76.8* | 33.6* | 15.0 | 9.8 | -1.6
CCOC(=O)N1CCN(C(=O)C[C@H]2C[C@@]3(C(=O)OC)C(=C[C@H](COCc4ccccc4)O[C@@H]3C)N(Cc3cccc4ccccc34)C2=O)CC1 | 9.3 | · | · | 0.8 | · | ·
COc1ccc(-n2c(SCC(=O)Nc3ccc(S(=O)(=O)Nc4nccs4)cc3)nnc2-c2ccco2)cc1 | -0.6 | · | · | -4.2 | · | ·
CCOc1ccccc1NC(=O)C1C2C=CC(O2)C1C(=O)O (stereo not given) | 23.0* | -6.3 | 0.8 | 3.1 | -8.0 | -4.5
CC(C)c1ccc2[nH]c(O)c(N=NC(=O)c3cccc(S(=O)(=O)N4CCCCC4)c3)c2c1 | -2.4 | -7.8 | 53.1* | -6.0 | 7.6 | 6.1
O=C(CCO)c1ccc(O)cc1 | 6.7 | 9.5 | 5.0 | 4.8 | -0.9 | 26.8*
SMILES | PRMT1 FP inh | PAD4 inh | PME-1 primary | SIAE primary | Fam108B counter | TCR CD3 inh
Oc1ccc(-c2cnns2)c(O)c1 | 23.9* | -3.8 | 1.9 | 6.8 | 1.8 | -2.8
CO[C@H]([C@H](C)/C=C/N(C)C=O)[C@@H](C)C(=O)CC[C@H](C)[C@H](O)[C@H](C)[C@H]1OC(=O)/C=C/C(C)=C/C[C@H](O)C[C@@H]2C=CC[C@@H](C[C@H](OC)C(C)(O)[C@@H](OC)C[C@@H](OC)[C@@H]1C)O2 (stereo not given in full) | -1.3 | · | · | 3.5 | · | ·
CC(=O)NCCC(=O)Nc1cc(S(=O)(=O)N2CCCCC2)ccc1N1CCCCC1 | 0.5 | 5.9 | -0.8 | -2.5 | · | 1.4
CC(=O)N1CCc2cc(S(=O)(=O)NCCC(=O)N(C)C3CCCCC3)ccc21 | -0.8 | · | · | 5.4 | · | ·
CC(C)C[C@@H]1COc2cc(Br)ccc2S(=O)(=O)N1Cc1cn(Cc2ccc(C(F)(F)F)cc2)nn1 | -2.3 | · | · | 2.9 | · | ·
O=C1c2cccc3c([N+](=O)[O-])ccc(c23)C(=O)N1Cc1cccnc1 | 21.3* | · | · | -1.5 | · | -7.9
Cc1cc(SCC(=O)N/N=C/c2ccc(O)c(O)c2O)c(C)cc1Br | 35.2* | 4.3 | 31.2* | 34.9* | 9.5 | 10.8
COc1ccc(C2C(C(=O)N3CCN(c4ccccc4C)CC3)CC(=O)N2c2ccc(OC)cc2)cc1 (stereo not given) | -3.1 | · | · | -0.9 | · | ·
CCOC(=O)c1sc2cc([N+](=O)[O-])cc(SCC(=O)OC)c2c1N | 23.0* | -7.4 | 8.4 | -2.8 | 7.5 | -4.0
CCn1c(SCC(=O)NN=Cc2cccc(OCc3ccccc3)c2)nnc1-c1ccc(OC)c(OC)c1 | -3.0 | · | · | -2.5 | · | ·
COc1cc(/C=N/NC(=O)c2cc(C3CC3)[nH]n2)ccc1O | 4.2 | -0.9 | 11.0 | 2.4 | 2.9 | -3.0
O=C1C(Cl)=C(Nc2ccc(O)cc2)C(=O)c2ccccc21 | 36.3* | 2.7 | 21.1 | 12.6 | 12.4 | -2.5
COc1ccc(C(=O)CCN2CCc3cc(OC)c(OC)cc3C2)cc1 | 21.8* | -2.5 | 1.8 | 7.3 | -0.6 | 0.7
CCOc1ccc(N)cc1OC | 5.2 | -1.5 | -0.3 | 24.0* | 2.1 | -2.8
Cc1ccc2nsnc2c1NS(=O)(=O)c1c(C)ccc2nsnc12 | -0.6 | -5.9 | 31.5* | 8.4 | -2.7 | 7.2
CC(C)c1ccc(N2C(=O)CC(Sc3nc4ccccc4o3)C2=O)cc1 (stereo not given) | 22.8* | -4.4 | -0.9 | 0.3 | 4.2 | 2.1
Oc1ccc(/C=C/c2ccc3ccccc3n2)cc1 | 2.0 | 4.2 | 28.1* | 3.8 | 6.1 | 7.1
CCCCOCCCNC(=O)C[C@H]1C[C@@]2(C(=O)OC)C(=C[C@H](C3CCCC3)O[C@@H]2C)N(Cc2ccco2)C1=O | -9.9 | · | · | -2.2 | · | ·
Cc1cc(NS(=O)(=O)c2ccc(NC(=O)CSc3nc4sc(C)c(C)c4c(=O)n3Cc3ccco3)cc2)nc(C)n1 | 24.3* | · | · | -22.2 | · | ·
O=C(O)C1=C(C2CCCCC2)C(=O)c2ccccc21 | 0.7 | · | · | 2.6 | · | 0.2
COc1ccc(S[C@]2(C(=O)N3CCN(c4ncccn4)CC3)CC(=O)N(C(=O)/C=C/c3ccccc3)[C@@H]2c2ccc(OC)cc2)cc1 | 4.3 | · | · | 4.2 | · | ·
CCCCCCCCN1C(=O)[C@@H](CC(=O)NCC23CC4CC(CC(C4)C2)C3)C[C@@]2(C(=O)OC)C1=C[C@H](COCc1ccccc1)O[C@@H]2C | 0.8 | · | · | -5.5 | · | ·
CC(C)[C@H](NC(=O)OCc1ccccc1)C(=O)N[C@@H](Cc1ccccc1)C1(O)CN(C)C(C(=O)NCc2ccccn2)CO1 (stereo not given in full) | 3.9 | · | · | 0.4 | · | ·
CCCCNC(=O)C1CCCN1C(=O)NCc1ccccc1OC (stereo not given) | -0.9 | · | · | -3.9 | · | ·
COc1ccccc1-n1c(=S)[nH]c2c(sc(=S)n2-c2ccccc2C)c1=O | 87.1* | -8.1 | 4.9 | -2.0 | -2.9 | -0.6
